Assay results from PubChem BioAssay (NCATS).
Activity calls are given as the source filed them. The call rests on the fitted dose curve.

Experiment: qHTS drug screen for cell cycle checkpoint inhibitors in PARPi-resistant BRCA-mutant ovarian cancer cell lines. (AID 1963452)
Conditions: PEO1/OlaR viability, CellTiter-Glo luminescence, 96 h; stronger effect = lower value
Outline: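 PEO1, PEO4 and PEO1/OlaR ovarian cancer cells, 600 per well, exposed 96 h at 37C to a dilution series. Viability read by CellTiter-Glo luminescence, normalized to DMSO and empty wells; activity summarized as Z-AUC.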

Q: With `CC1CNc2c(cccc2S(=O)(=O)N[C@@H](CCCN=C(N)N)C(=O)N2CC[C@@H](C)C[C@@H]2C(=O)O)C1` (some centres not stated) as the compound, how does the Z-AUC read?
A: 1.14 (inactive)

Q: For `CCC(=O)NCC[C@@H]1CCc2ccc3c(c21)CCO3`, which Z-AUC is on record?
A: -0.993 (inactive)

Q: For `COc1nccc(-c2c(-c3ccc(F)cc3)ncn2C2CCNCC2)n1`, which Z-AUC is on record?
A: 1.19 (inactive)

Q: Which Z-AUC does the source give for `Cc1ccc2c(=O)c3cccc(CC(=O)O)c3oc2c1C` here?
A: 0.508 (inactive)

Q: With `COC(=O)N1CCN(Cc2cccc(NC(=O)Nc3ccc(C)nc3)c2F)CC1` as the compound, how does the Z-AUC read?
A: -0.162 (inactive)

Q: With `O=C1C(c2c(O)[nH]c3ccccc23)=Nc2ccccc21` as the compound, how does the Z-AUC read?
A: 0.207 (inactive)

Q: For `O=c1cc(-c2ccc(O)c(O)c2)oc2cc(O)cc(O)c12`, which Z-AUC is on record?
A: 0.185 (inactive)

Q: For `O=c1[nH]nc(OCCCc2ccc(Cl)cc2)c(NCc2cccnc2)c1Br`, which Z-AUC is on record?
A: -1.27 (inactive)

Q: For `CO[C@@H]1C(N(C)C(=O)c2ccccc2)C[C@H]2O[C@]1(C)n1c3ccccc3c3c4c(c5c6ccccc6n2c5c31)C(=O)NC4=O` (some centres not stated), which Z-AUC is on record?
A: 0.0475 (inactive)

Q: With `CC1(COc2ccc3c(c2)ncn3-c2ccc3cccc(N4CCC(N)CC4)c3n2)COC1` as the compound, how does the Z-AUC read?
A: 0.496 (inactive)

Q: For `COc1nccc(-c2c(-c3ccc(F)cc3)ncn2C2CCC(O)CC2)n1` (configuration not stated), which Z-AUC is on record?
A: 1.26 (inactive)

Q: For `COc1ccc2c(c1)c(C1=C(c3c[nH]c4ccccc34)C(=O)NC1=O)cn2CCCN(C)C`, which Z-AUC is on record?
A: -1.63 (inactive)

Q: With `COc1c(C)cnc(Cn2cnc3c(Cl)nc(N)nc32)c1C` as the compound, how does the Z-AUC read?
A: -0.301 (inactive)

Q: Which Z-AUC does the source give for `COc1cc2ncn(-c3cc(OCc4ccccc4S(C)(=O)=O)c(C#N)s3)c2cc1OC` here?
A: 0.942 (inactive)

Q: Which Z-AUC does the source give for `O=C(Nc1cccc(Cl)c1)Nc1ncc(CCNc2ncnc3ccsc23)s1` here?
A: -0.664 (inactive)

Q: For `COC(=O)Nc1ccc(-c2nc(N3CCOCC3)c3cnn(C4CCN(C(=O)OC)CC4)c3n2)cc1`, which Z-AUC is on record?
A: 0.0604 (inactive)

Q: With `CCCC1OC2C[C@@H]3[C@H]4CCC5=CC(=O)C=C[C@]5(C)[C@H]4C(O)C[C@]3(C)[C@]2(C(=O)CO)O1` (some centres not stated) as the compound, how does the Z-AUC read?
A: -0.0333 (inactive)

Q: Which Z-AUC does the source give for `COc1cc2nccc(Oc3ccc(NC(=O)Nc4cc(C)on4)c(Cl)c3)c2cc1OC` here?
A: -0.11 (inactive)

Q: With `Cc1ccc(NC(=O)c2cccc(N(C)C)c2)cc1NC(=O)c1ccc(O)cc1` as the compound, how does the Z-AUC read?
A: 1.75 (inactive)

Q: For `Cc1ccc(S(=O)(=O)Nc2nc3ccccc3nc2Nc2ccc3nsnc3c2)cc1`, which Z-AUC is on record?
A: -0.8 (inactive)

Q: Which Z-AUC does the source give for `COc1cc(Nc2nc3ccccc3nc2NS(=O)(=O)c2ccc(NC(=O)c3ccc(C)c(OC)c3)cc2)cc(OC)c1` here?
A: -0.848 (inactive)

Q: For `CC1=C(CC(=O)O)c2cc(F)ccc2C1=Cc1ccc(S(C)=O)cc1` (configuration not stated), which Z-AUC is on record?
A: -0.123 (inactive)

Q: Which Z-AUC does the source give for `O=C(O)CCNc1cc(N2CCc3ccccc3CC2)nc(-c2ccccn2)n1` here?
A: 0.743 (inactive)

Q: For `c1ccc(CNc2nc(N3CCOc4ccccc43)nc3c2CCCC3)cc1`, which Z-AUC is on record?
A: 0.483 (inactive)

Q: For `O=C(CO)N1CCC(c2[nH]nc(-c3ccc(Cl)cc3)c2-c2ccncn2)CC1`, which Z-AUC is on record?
A: -0.00709 (inactive)

Q: Which Z-AUC does the source give for `Cc1ccc(NC(=O)c2ccc(CN3CCN(C)CC3)cc2)cc1Nc1nc(-c2cccnc2)cs1` here?
A: -0.78 (inactive)

Q: With `CCC(c1ccc(O)cc1)C(CC)c1ccc(O)cc1` (configuration not stated) as the compound, how does the Z-AUC read?
A: -0.216 (inactive)

Q: Which Z-AUC does the source give for `Cc1ccc(C2=Nc3ccc(Cl)cc3OC2)cc1` here?
A: 1.28 (inactive)

Q: Which Z-AUC does the source give for `Nc1ccn([C@@H]2O[C@H](CO)[C@@H](O)[C@H]2O)c(=O)n1` here?
A: 0.821 (inactive)

Q: For `Nc1ncnc2c1c(-c1cccc(OCc3ccccc3)c1)cn2C1CC(CN2CCC2)C1` (configuration not stated), which Z-AUC is on record?
A: -0.485 (inactive)

Q: With `CCCCCCCCCCCCCCCC(=O)O[C@H]1[C@@H](O)[C@@H](O)[C@@H]([C@H](NC(=O)[C@@H]2C[C@@H](CCC)CN2C)[C@H](C)Cl)O[C@@H]1SC` as the compound, how does the Z-AUC read?
A: 1.31 (inactive)

Q: Which Z-AUC does the source give for `C[C@@]1(C(=O)Nc2ccc(F)nc2)CCCN1c1nc(Nc2cc(C3CC3)[nH]n2)c2cccn2n1` here?
A: 0.31 (inactive)

Q: For `CC(C)(OCc1nn(Cc2ccccc2)c2ccccc12)C(=O)O`, which Z-AUC is on record?
A: 1.03 (inactive)

Q: Which Z-AUC does the source give for `CCc1cc(-c2n[nH]c(C)c2-c2ccc3c(c2)OCCO3)c(O)cc1O` here?
A: 0.644 (inactive)

Q: Which Z-AUC does the source give for `CSc1cccc(Nc2ncc3cc(-c4c(Cl)cccc4Cl)c(=O)n(C)c3n2)c1` here?
A: 0.438 (inactive)

Q: With `C[C@@H](O[C@H]1OCCN(Cc2n[nH]c(=O)[nH]2)[C@@H]1c1ccc(F)cc1)c1cc(C(F)(F)F)cc(C(F)(F)F)c1` as the compound, how does the Z-AUC read?
A: -0.0654 (inactive)

Q: With `COc1cc(F)c(C(C)C)cc1-c1ccc(C(F)(F)F)cc1CN1C(=O)O[C@H](c2cc(C(F)(F)F)cc(C(F)(F)F)c2)[C@@H]1C` as the compound, how does the Z-AUC read?
A: 0.469 (inactive)

Q: With `COc1ccc(Cn2ccc3ccc(C(=O)NO)cc32)cc1` as the compound, how does the Z-AUC read?
A: 1.36 (inactive)

Same assay, conditions: PEO1/OlaR viability, CellTiter-Glo luminescence, 96 h; measured here: PEO1 parental Z-AUC; stronger effect = lower value

Q: With `CC1CNc2c(cccc2S(=O)(=O)N[C@@H](CCCN=C(N)N)C(=O)N2CC[C@@H](C)C[C@@H]2C(=O)O)C1` (some centres not stated) as the compound, how does the Z-AUC read?
A: 0.686

Q: Which Z-AUC does the source give for `CCC(=O)NCC[C@@H]1CCc2ccc3c(c21)CCO3` here?
A: 1.01

Q: With `COc1nccc(-c2c(-c3ccc(F)cc3)ncn2C2CCNCC2)n1` as the compound, how does the Z-AUC read?
A: 0.981

Q: With `Cc1ccc2c(=O)c3cccc(CC(=O)O)c3oc2c1C` as the compound, how does the Z-AUC read?
A: 0.654

Q: With `COC(=O)N1CCN(Cc2cccc(NC(=O)Nc3ccc(C)nc3)c2F)CC1` as the compound, how does the Z-AUC read?
A: -0.204

Q: With `O=C1C(c2c(O)[nH]c3ccccc23)=Nc2ccccc21` as the compound, how does the Z-AUC read?
A: 0.824

Q: With `O=c1cc(-c2ccc(O)c(O)c2)oc2cc(O)cc(O)c12` as the compound, how does the Z-AUC read?
A: 0.49

Q: With `O=c1[nH]nc(OCCCc2ccc(Cl)cc2)c(NCc2cccnc2)c1Br` as the compound, how does the Z-AUC read?
A: -1.54

Q: For `CO[C@@H]1C(N(C)C(=O)c2ccccc2)C[C@H]2O[C@]1(C)n1c3ccccc3c3c4c(c5c6ccccc6n2c5c31)C(=O)NC4=O` (some centres not stated), which Z-AUC is on record?
A: 0.0888

Q: For `CC1(COc2ccc3c(c2)ncn3-c2ccc3cccc(N4CCC(N)CC4)c3n2)COC1`, which Z-AUC is on record?
A: -0.0934

Q: For `COc1nccc(-c2c(-c3ccc(F)cc3)ncn2C2CCC(O)CC2)n1` (configuration not stated), which Z-AUC is on record?
A: 1.27

Q: Which Z-AUC does the source give for `COc1ccc2c(c1)c(C1=C(c3c[nH]c4ccccc34)C(=O)NC1=O)cn2CCCN(C)C` here?
A: -0.951

Q: For `COc1c(C)cnc(Cn2cnc3c(Cl)nc(N)nc32)c1C`, which Z-AUC is on record?
A: -0.874

Q: For `COc1cc2ncn(-c3cc(OCc4ccccc4S(C)(=O)=O)c(C#N)s3)c2cc1OC`, which Z-AUC is on record?
A: 0.779

Q: With `O=C(Nc1cccc(Cl)c1)Nc1ncc(CCNc2ncnc3ccsc23)s1` as the compound, how does the Z-AUC read?
A: -1.1

Q: Which Z-AUC does the source give for `COC(=O)Nc1ccc(-c2nc(N3CCOCC3)c3cnn(C4CCN(C(=O)OC)CC4)c3n2)cc1` here?
A: -0.0911

Q: With `CCCC1OC2C[C@@H]3[C@H]4CCC5=CC(=O)C=C[C@]5(C)[C@H]4C(O)C[C@]3(C)[C@]2(C(=O)CO)O1` (some centres not stated) as the compound, how does the Z-AUC read?
A: 0.534

Q: With `COc1cc2nccc(Oc3ccc(NC(=O)Nc4cc(C)on4)c(Cl)c3)c2cc1OC` as the compound, how does the Z-AUC read?
A: 0.0474

Q: With `Cc1ccc(NC(=O)c2cccc(N(C)C)c2)cc1NC(=O)c1ccc(O)cc1` as the compound, how does the Z-AUC read?
A: 1.05

Q: Which Z-AUC does the source give for `Cc1ccc(S(=O)(=O)Nc2nc3ccccc3nc2Nc2ccc3nsnc3c2)cc1` here?
A: -0.564

Q: Which Z-AUC does the source give for `COc1cc(Nc2nc3ccccc3nc2NS(=O)(=O)c2ccc(NC(=O)c3ccc(C)c(OC)c3)cc2)cc(OC)c1` here?
A: -0.462

Q: With `CC1=C(CC(=O)O)c2cc(F)ccc2C1=Cc1ccc(S(C)=O)cc1` (configuration not stated) as the compound, how does the Z-AUC read?
A: 0.811

Q: For `O=C(O)CCNc1cc(N2CCc3ccccc3CC2)nc(-c2ccccn2)n1`, which Z-AUC is on record?
A: 0.477

Q: For `c1ccc(CNc2nc(N3CCOc4ccccc43)nc3c2CCCC3)cc1`, which Z-AUC is on record?
A: 0.277

Q: Which Z-AUC does the source give for `O=C(CO)N1CCC(c2[nH]nc(-c3ccc(Cl)cc3)c2-c2ccncn2)CC1` here?
A: 0.349

Q: Which Z-AUC does the source give for `Cc1ccc(NC(=O)c2ccc(CN3CCN(C)CC3)cc2)cc1Nc1nc(-c2cccnc2)cs1` here?
A: -0.735

Q: For `CCC(c1ccc(O)cc1)C(CC)c1ccc(O)cc1` (configuration not stated), which Z-AUC is on record?
A: -0.74

Q: For `Cc1ccc(C2=Nc3ccc(Cl)cc3OC2)cc1`, which Z-AUC is on record?
A: 0.878

Q: With `Nc1ccn([C@@H]2O[C@H](CO)[C@@H](O)[C@H]2O)c(=O)n1` as the compound, how does the Z-AUC read?
A: 1.45

Q: For `Nc1ncnc2c1c(-c1cccc(OCc3ccccc3)c1)cn2C1CC(CN2CCC2)C1` (configuration not stated), which Z-AUC is on record?
A: -0.126

Q: Which Z-AUC does the source give for `CCNC(=O)c1noc(-c2cc(C(C)C)c(O)cc2O)c1-c1ccc(CN2CCOCC2)cc1` here?
A: -1.81

Q: For `CCCCCCCCCCCCCCCC(=O)O[C@H]1[C@@H](O)[C@@H](O)[C@@H]([C@H](NC(=O)[C@@H]2C[C@@H](CCC)CN2C)[C@H](C)Cl)O[C@@H]1SC`, which Z-AUC is on record?
A: 0.604

Q: Which Z-AUC does the source give for `C[C@@]1(C(=O)Nc2ccc(F)nc2)CCCN1c1nc(Nc2cc(C3CC3)[nH]n2)c2cccn2n1` here?
A: 0.238

Q: For `CC(C)(OCc1nn(Cc2ccccc2)c2ccccc12)C(=O)O`, which Z-AUC is on record?
A: 1.11

Q: With `CCc1cc(-c2n[nH]c(C)c2-c2ccc3c(c2)OCCO3)c(O)cc1O` as the compound, how does the Z-AUC read?
A: 0.497

Q: Which Z-AUC does the source give for `CSc1cccc(Nc2ncc3cc(-c4c(Cl)cccc4Cl)c(=O)n(C)c3n2)c1` here?
A: 0.39

Q: With `C[C@@H](O[C@H]1OCCN(Cc2n[nH]c(=O)[nH]2)[C@@H]1c1ccc(F)cc1)c1cc(C(F)(F)F)cc(C(F)(F)F)c1` as the compound, how does the Z-AUC read?
A: -0.373

Q: For `COc1cc(F)c(C(C)C)cc1-c1ccc(C(F)(F)F)cc1CN1C(=O)O[C@H](c2cc(C(F)(F)F)cc(C(F)(F)F)c2)[C@@H]1C`, which Z-AUC is on record?
A: 0.239

Q: Which Z-AUC does the source give for `COc1ccc(Cn2ccc3ccc(C(=O)NO)cc32)cc1` here?
A: 1.01
